From PubChem BioAssay
KKLEB cytotox = CF airway cell cytotoxicity counter-screen. activity change (cytotoxicity), % at 5 µM. KKLEB CF airway cells viability, ATPlite luminescence, overnight; active compounds read low; cells stimulated with P. aeruginosa culture filtrate. AID 602141. hit rate 0.36% among 360,000;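 active means corrected activity change at or below -50% at 5 µM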
MITF TRPM1 inh = reduces MITF-dependent TRPM1 promoter luciferase signal; SK-MEL-5 TRPM1 promoter luciferase, 24 h; inhibition, % at 12.5 µM; hit rate 0.83% among 330,000;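 active means mean inhibition across replicates of 60% or more, whatever share of single replicates reaches that level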
Peg3 promoter = reduces Peg3 promoter-driven luciferase expression in HeLa | inhibition, % at 20 µM | hit rate 1.7% among 360,000 | HeLa PEG-Prom luciferase reporter, luminescence, overnight;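 active means inhibition of at least 50% at 20 µM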
Shn3 inh set2 = inhibitors of Schnurri-3 3'UTR reporter in osteoblasts; hit rate 0.52% among 360,000; Clone20 osteoblast Shn3 3'UTR firefly luciferase, 24 h; inhibition, % at 12.5 µM;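 active means mean inhibition of at least 75% with every replicate also reaching 75%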;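 further: 0% = median of neutral control wells and 100% = pilot-screen positive control compound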
HIF-2a inh = HIF-2a inhibition | 786-0 RCC cells HIF-2a reporter, luciferase luminescence, overnight | inhibition, % at 18.8 µM | hit rate 0.72% among 360,000;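 active means inhibition of the luminescence signal of 40% or more relative to plate controls, in a single-dose primary screen at 18.75 µM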
CF NFkB block = inhibitors of cystic fibrosis induced NF-kB. KKLEB NF-kB-GFP reporter, PAF-induced, GFP fluorescence overnight. inhibition, % at 5 µM. hit rate 0.86% among 360,000;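 active means at least 50% inhibition at 5 µM, scaled per plate between neutral and stimulator controls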;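 further: PAF is a Pseudomonas aeruginosa culture filtrate used as stimulus; plate controls were PAF-stimulated DMSO wells for no effect and unstimulated DMSO wells for full effect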
Starred values were filed as active, the others as inactive; x = no result given. In the library only some 2.7% were active in any assay of this set; here they are far more common.

SMILES	KKLEB cytotox	MITF TRPM1 inh	Peg3 promoter	Shn3 inh set2	HIF-2a inh	CF NFkB block
CCCCCc1cc(=O)oc2c(C(CCN3CCCC3)c3ccc(N(C)C)cc3)c(OC)cc(OC)c12 (stereo unspecified)	-27	79*	97*	-28	15	14
Cc1c2ccccc2nc2c(F)c(NCCO)c(F)c(F)c12	-7	-25	-108	-2	-35	-2
Cn1c(SCC(=O)NCC2CCCO2)ncc(C(=O)Nc2ccc(Cl)cc2)c1=O (stereo unspecified)	-2	67*	59*	20	-61	41
C#CCn1cc[n+](CC(=O)N(C)C)c1	6	6	6	3	-6	-10
CC1(C(=O)NCc2ccc(Cl)cc2)CCN1C(=O)Cc1cccs1 (stereo unspecified)	-16	x	-9	-14	15	19
CCN(CC)c1ccc2cc(NC(=O)CCC(=O)O)c(=O)oc2c1	-5	92*	44	61	84*	-10
CCCN(C)C[C@@H]1Oc2ncc(Br)cc2C(=O)N([C@@H](C)CO)C[C@H]1C	10	x	-5	-5	0	8
NC(Cc1ccc(Cl)cc1)c1csc(NC(=O)Nc2ccccc2-c2ccccc2)n1 (stereo unspecified)	-34	x	90*	19	9	33
COc1cc(C2Oc3ccccc3C=C2[N+](=O)[O-])cc(OC)c1OC (stereo unspecified)	-14	x	52*	3	32	-29
CCCNC(=O)C1(C)CCN(C(=O)c2cccc(C(F)(F)F)c2)C1 (stereo unspecified)	-6	x	7	2	5	-1
COc1ccc(-c2cc(-c3ccc(OC)cc3)c(C#N)c(SC)n2)cc1	-26	4	33	-26	10	50*
COc1ccc2c(c1)c1nc3ccccc3nc1n2CC(=O)OC(C)C	-56*	13	55*	-12	-2	23
CCOc1ccccc1NC(=O)C1CCCN1S(=O)(=O)c1ccc2c(c1)C(C)(C)C(=O)N2C (stereo unspecified)	-5	x	0	2	0	-34
COc1ccc(OC)c(NC(=O)C2(C)CCN2C(=O)CC2CC2)c1 (stereo unspecified)	-5	x	-2	-12	11	12
COc1ccc(/C=C2/C(=O)ON=C2c2ccccc2)cc1OC	-8	28	31	12	41*	7
CC(O)(c1cccc(F)c1)c1nc(-c2ccc3ccccc3c2)cs1 (stereo unspecified)	4	x	-127	9	-203	4
S=C(NCCCN1CCOCC1)N1CCN(c2nc(-c3ccccc3)cs2)CC1	-4	8	-4	41	1	5
C=C1C(=O)[C@]23C[C@H]1CCC2[C@@]1(C)C(C[C@@H]3O)[C@](C)(C(=O)OC)CC[C@@H]1O (stereo partly specified)	-73*	x	100*	99*	99*	90*
N=c1c2c(n(Cc3cccc(Cl)c3)c3c1CCC3)CCCC2	-14	50	54*	74	-5	21
Oc1ccc(/C=C/c2ccc3ccccc3n2)cc1	-40	70*	46	68	26	-87
COc1ccc([C@@]23Oc4cc(OC)cc(OC)c4[C@]2(O)[C@H](O)[C@H](C(=O)N(C)C)[C@H]3c2ccccc2)cc1	2	66*	97*	91*	56*	60*
COc1ccccc1N(C)S(=O)(=O)c1ccc(C(=O)Nc2nccs2)cc1	-50*	4	10	-3	-2	-13
COc1cc2ccccc2ccc1=NO	-12	9	-30	8	5	79*
CCc1ccc(S(=O)(=O)Nc2ccc(-c3ccc4nnc(C)n4n3)cc2)s1	3	-7	5	17	-3	-8
COc1ccc2[nH]c(-c3cccc(F)c3)cc(=O)c2c1	-10	19	-249	-20	-127	56*
SMILES	KKLEB cytotox	MITF TRPM1 inh	Peg3 promoter	Shn3 inh set2	HIF-2a inh	CF NFkB block
O=Nc1ccc(O)c2ncccc12	-51*	41	76*	86*	-3	72*
Nc1nccc(NCCSCc2ccccc2)n1	13	12	-17	71	-11	8
CCOc1cnn(-c2cc(Oc3ccc(C)cc3)ncn2)c(=O)c1Cl	-4	6	-4	-4	-9	8
NCC(c1ccco1)c1c[nH]c2ccccc12 (stereo unspecified)	11	29	16	-26	15	7
CN(C)/C=C1\C(=O)ON=C1c1ccccc1	8	0	15	3	14	10
C=C(C(=O)c1ccccc1)C(C)CC(=O)c1ccccc1 (stereo unspecified)	-26	3	72*	6	26	14
COc1cc(C(CCN2CCCC2)c2c(OC)cc(OC)c3c(C)cc(=O)oc23)cc(OC)c1OC (stereo unspecified)	-18	x	5	3	-2	0
CC(C)(C)c1cc[n+](C2=C([O-])c3ccccc3C(=O)/C2=N\S(=O)(=O)c2cccs2)cc1	-28	x	57*	30	26	75*
NC(=O)CC(NC(=O)c1ccccc1)c1ccc(N2CCC(Cc3ccccc3)CC2)c([N+](=O)[O-])c1 (stereo unspecified)	-6	14	3	91*	13	15
COc1ccc(C(CCNC(C)c2ccccc2)c2ccc(F)cc2)cc1 (stereo unspecified)	0	70*	107*	75	-17	-6
COc1ccc(C(O)c2nc(-c3ccc(OC)c(OC)c3)cs2)cc1 (stereo unspecified)	-8	x	-5	-19	-18	23
CCOC(=O)c1c(NC(=O)CNCCO)sc(C)c1C	-1	-1	14	3	0	-10
CCOC(=O)c1c(C)[nH]c(C(=O)COC(=O)CCNS(=O)(=O)c2ccc(NC(C)=O)cc2)c1C	-3	15	10	6	12	2
Cc1cccc(N2CCN(C(=O)c3ccc(CS(=O)(=O)c4ccccc4C)o3)CC2C)c1 (stereo unspecified)	-11	30	52*	18	20	53*
COc1cc(/C=N/NC(=S)Nc2cccc(C(=O)O)c2)ccc1O	-6	40	12	17	43*	-3
Cc1cccc(C)c1C(O)c1ncc(-c2cccc(C(F)(F)F)c2)[nH]1 (stereo unspecified)	0	x	12	-23	8	15
O=C(Cc1ccccc1)Nc1ncnc2c1C(c1ccccc1)c1c(ccc3ccccc13)O2 (stereo unspecified)	-13	16	53*	25	21	18
CC(C)c1nc(SCC(=O)N2CCCCC2)c2c(=O)n(C)c(=O)n(C)c2n1	9	x	9	-3	11	-18
